Numbering of substitutions follows the chain as printed; changes in the protein carry UniProt numbers. The full ranking holds about 16,000 sequences; the median of “ka relative to ugcaugu” is about 0.0091, and the highest 2% start at about 0.032. The full list was thinned out, with the highest values kept by preference.
T1: RBFOX1 RRM (Homo sapiens, UniProt Q9NWB1 109-208)
T1 sequence: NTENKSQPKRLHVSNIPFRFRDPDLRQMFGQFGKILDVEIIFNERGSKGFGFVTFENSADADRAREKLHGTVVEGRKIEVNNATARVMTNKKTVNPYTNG

B1: UCAGCGA (DNA:RNA)
RNA: GGGAGACCGGAAUUCAGAUUGUCCUCAGCGAUUAAAUCCCGUCGUAGCCACCA
DNA 1: CAATCTGAATTCCGGTCTCCC
DNA 2: TGGTGGCTACGACGGGATT
B2: ACCACAA (DNA:RNA)
RNA: B1 RNA with U25A, A27C, G28A, G30A
DNA 1: CAATCTGAATTCCGGTCTCCC
DNA 2: TGGTGGCTACGACGGGATT
B3: GUCGAGG (DNA:RNA)
RNA: B1 RNA with U25G, C26U, A27C, C29A, A31G
DNA 1: CAATCTGAATTCCGGTCTCCC
DNA 2: TGGTGGCTACGACGGGATT
B4: GACCCGU (DNA:RNA)
RNA: B1 RNA with U25G, C26A, A27C, G28C, A31U
DNA 1: CAATCTGAATTCCGGTCTCCC
DNA 2: TGGTGGCTACGACGGGATT
B5: AGAUGGC (DNA:RNA)
RNA: B1 RNA with U25A, C26G, G28U, C29G, A31C
DNA 1: CAATCTGAATTCCGGTCTCCC
DNA 2: TGGTGGCTACGACGGGATT
B6: CGCUGGA (DNA:RNA)
RNA: B1 RNA with U25C, C26G, A27C, G28U, C29G
DNA 1: CAATCTGAATTCCGGTCTCCC
DNA 2: TGGTGGCTACGACGGGATT
B7: GCUAUGG (DNA:RNA)
RNA: B1 RNA with U25G, A27U, G28A, C29U, A31G
DNA 1: CAATCTGAATTCCGGTCTCCC
DNA 2: TGGTGGCTACGACGGGATT
B8: CACCGAC (DNA:RNA)
RNA: GGGAGACCGGAAUUCAGAUUGUCCCACCGACUUAAAUCCCGUCGUAGCCACCA
DNA 1: CAATCTGAATTCCGGTCTCCC
DNA 2: TGGTGGCTACGACGGGATT
B9: GGAAGCG (DNA:RNA)
RNA: B8 RNA with C25G, A26G, C27A, C28A, A30C, C31G
DNA 1: CAATCTGAATTCCGGTCTCCC
DNA 2: TGGTGGCTACGACGGGATT
B10: CUCUACU (DNA:RNA)
RNA: B8 RNA with A26U, C28U, G29A, A30C, C31U
DNA 1: CAATCTGAATTCCGGTCTCCC
DNA 2: TGGTGGCTACGACGGGATT
B11: GUCAUUG (DNA:RNA)
RNA: B8 RNA with C25G, A26U, C28A, G29U, A30U, C31G
DNA 1: CAATCTGAATTCCGGTCTCCC
DNA 2: TGGTGGCTACGACGGGATT
B12: UGCUGGC (DNA:RNA)
RNA: B8 RNA with C25U, A26G, C28U, A30G
DNA 1: CAATCTGAATTCCGGTCTCCC
DNA 2: TGGTGGCTACGACGGGATT
B13: GUGCUGA (DNA:RNA)
RNA: B1 RNA with U25G, C26U, A27G, G28C, C29U
DNA 1: CAATCTGAATTCCGGTCTCCC
DNA 2: TGGTGGCTACGACGGGATT
B14: UGGCUGA (DNA:RNA)
RNA: B1 RNA with C26G, A27G, G28C, C29U
DNA 1: CAATCTGAATTCCGGTCTCCC
DNA 2: TGGTGGCTACGACGGGATT
B15: UGAUUCG (DNA:RNA)
RNA: B1 RNA with C26G, G28U, C29U, G30C, A31G
DNA 1: CAATCTGAATTCCGGTCTCCC
DNA 2: TGGTGGCTACGACGGGATT
B16: CGGCUGC (DNA:RNA)
RNA: B8 RNA with A26G, C27G, G29U, A30G
DNA 1: CAATCTGAATTCCGGTCTCCC
DNA 2: TGGTGGCTACGACGGGATT
B17: CGGCUGA (DNA:RNA)
RNA: B8 RNA with A26G, C27G, G29U, A30G, C31A
DNA 1: CAATCTGAATTCCGGTCTCCC
DNA 2: TGGTGGCTACGACGGGATT
B18: UGGCUGC (DNA:RNA)
RNA: B8 RNA with C25U, A26G, C27G, G29U, A30G
DNA 1: CAATCTGAATTCCGGTCTCCC
DNA 2: TGGTGGCTACGACGGGATT
B19: GUCCUGA (DNA:RNA)
RNA: B8 RNA with C25G, A26U, G29U, A30G, C31A
DNA 1: CAATCTGAATTCCGGTCTCCC
DNA 2: TGGTGGCTACGACGGGATT
B20: UGAUGGC (DNA:RNA)
RNA: B1 RNA with C26G, G28U, C29G, A31C
DNA 1: CAATCTGAATTCCGGTCTCCC
DNA 2: TGGTGGCTACGACGGGATT

What follows are binders tested against T1, RBFOX1 RRM (assay: EMSA; HiTS-Eq, 1 nM pool, 10 min; buffer printed only for the single-RNA assays: 10 mM Tris pH 7.5, 150 mM NaCl, 3.4 mM EDTA, 0.001% NP-40, 30 C). Details: tags: His6 N-terminal (pET28a); label: 5' 32P.
Outline: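 Purified RbFox RRM (wild type or mutant) was equilibrated for 10 min in 50 µL with 1 nM of a 5′-radiolabelled pool of RNA with 7 randomized nucleotides, its flanks annealed to DNA oligonucleotides, across increasing protein concentrations. Free RNA was separated by 8% native PAGE, excised, reverse-transcribed, PCR-barcoded and sequenced on an Illumina HiSeq 2500. Relative association constants came from read-count changes of each variant against the control reaction, normalised to the cognate motif.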

Question: With B1 as the binder, how does the binding signal read?
Answer: 0.00561 KA relative to UGCAUGU

Question: Which binding signal does the source give for B2 here?
Answer: 0.00102 KA relative to UGCAUGU

Question: How did the binding signal turn out when B3 was run?
Answer: 0.0114 KA relative to UGCAUGU

Question: With B4 as the binder, how does the binding signal read?
Answer: 0.00715 KA relative to UGCAUGU

Question: For B5, which binding signal is on record?
Answer: 0.0111 KA relative to UGCAUGU

Question: How did the binding signal turn out when B6 was run?
Answer: 0.00997 KA relative to UGCAUGU

Question: For B7, which binding signal is on record?
Answer: 0.0134 KA relative to UGCAUGU

Question: Which binding signal does the source give for B8 here?
Answer: 0.00223 KA relative to UGCAUGU

Question: For B9, which binding signal is on record?
Answer: 0.0177 KA relative to UGCAUGU

Question: With B10 as the binder, how does the binding signal read?
Answer: 0.00629 KA relative to UGCAUGU

Question: B11 was tested. Which binding signal did it give?
Answer: 0.0126 KA relative to UGCAUGU

Question: How did the binding signal turn out when B12 was run?
Answer: 0.0238 KA relative to UGCAUGU

Question: How did the binding signal turn out when B13 was run?
Answer: 0.0323 KA relative to UGCAUGU

Question: With B14 as the binder, how does the binding signal read?
Answer: 0.036 KA relative to UGCAUGU

Question: For B15, which binding signal is on record?
Answer: 0.0228 KA relative to UGCAUGU

Question: How did the binding signal turn out when B16 was run?
Answer: 0.018 KA relative to UGCAUGU

Question: For B17, which binding signal is on record?
Answer: 0.022 KA relative to UGCAUGU

Question: Which binding signal does the source give for B18 here?
Answer: 0.0373 KA relative to UGCAUGU

Question: With B19 as the binder, how does the binding signal read?
Answer: 0.0213 KA relative to UGCAUGU

Question: For B20, which binding signal is on record?
Answer: 0.0129 KA relative to UGCAUGU

Reference: article PMC9911399, “Two distinct binding modes provide the RNA-binding protein RbFox with extraordinary sequence specificity”
